# Measured values reported in article PMC4336329 (PLoS ONE, 2015).
# The campaign covered roughly 310,000 compounds. About 14,000 (4.5%) showed an effect of 50% or more. Effects have a minus sign here. The full list was thinned out, with strong results kept by preference.
# Biological target: human ether-à-go-go-related gene (hERG) potassium channel (human, UniProt Q12809)
# Assay: primary screen, population patch clamp on CHO cells stably expressing hERG; higher = less effect of the substance
# 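Further: peak tail current of the secondary pulse compared with the same well before compound.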
# Sequence of human ether-à-go-go-related gene (hERG) potassium channel (Q12809 whole entry, looked up): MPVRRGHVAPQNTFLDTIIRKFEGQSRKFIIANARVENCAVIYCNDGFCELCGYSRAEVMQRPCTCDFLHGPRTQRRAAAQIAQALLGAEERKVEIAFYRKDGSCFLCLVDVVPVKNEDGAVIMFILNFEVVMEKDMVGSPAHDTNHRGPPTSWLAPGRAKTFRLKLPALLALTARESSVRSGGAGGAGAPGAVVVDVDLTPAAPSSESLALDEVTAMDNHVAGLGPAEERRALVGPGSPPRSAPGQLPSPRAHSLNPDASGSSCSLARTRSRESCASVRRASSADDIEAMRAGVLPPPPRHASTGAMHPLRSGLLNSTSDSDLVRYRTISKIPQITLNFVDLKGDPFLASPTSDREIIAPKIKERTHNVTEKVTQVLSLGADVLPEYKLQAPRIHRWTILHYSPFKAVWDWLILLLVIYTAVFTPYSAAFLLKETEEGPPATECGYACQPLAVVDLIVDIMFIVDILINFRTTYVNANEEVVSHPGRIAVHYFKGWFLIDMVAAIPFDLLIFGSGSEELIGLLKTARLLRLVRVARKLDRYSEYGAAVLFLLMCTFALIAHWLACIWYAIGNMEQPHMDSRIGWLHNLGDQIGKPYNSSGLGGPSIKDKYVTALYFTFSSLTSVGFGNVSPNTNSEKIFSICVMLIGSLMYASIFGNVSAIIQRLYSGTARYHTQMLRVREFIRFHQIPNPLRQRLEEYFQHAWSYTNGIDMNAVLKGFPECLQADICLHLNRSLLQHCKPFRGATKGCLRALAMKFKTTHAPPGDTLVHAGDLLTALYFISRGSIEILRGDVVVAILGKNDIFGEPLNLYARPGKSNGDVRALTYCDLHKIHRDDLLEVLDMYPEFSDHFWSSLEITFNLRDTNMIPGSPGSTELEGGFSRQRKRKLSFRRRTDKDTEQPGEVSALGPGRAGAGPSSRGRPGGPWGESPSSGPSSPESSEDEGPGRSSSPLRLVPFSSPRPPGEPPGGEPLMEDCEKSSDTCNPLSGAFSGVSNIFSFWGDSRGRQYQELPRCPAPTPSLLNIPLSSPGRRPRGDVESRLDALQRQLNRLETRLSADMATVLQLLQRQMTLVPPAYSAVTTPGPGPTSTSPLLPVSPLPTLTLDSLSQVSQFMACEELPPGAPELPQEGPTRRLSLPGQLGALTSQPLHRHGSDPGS
row,Compound,"hERG current change (%, negative = inhibition) at 10uM [%]"
1,COc1ccc(NC(=O)c2ccccc2NC(=O)C2CC=CCC2C(=O)O)cc1 (centres unmarked),15.6
2,CC1(C)NC(=O)N(CC(O)COC2CCCCC2)C1=O (centres unmarked),8.64
3,O=C(c1cccc([N+](=O)[O-])c1)N1CCN(c2cccc(Cl)c2)CC1,-57.4
4,CCOc1ccc(NC(=S)NC(=O)/C=C/c2ccc(OC)cc2)c([N+](=O)[O-])c1,7.26
5,O=C(Nc1cccnc1)c1cc(-c2ccccc2)on1,5.06
6,Cc1ccc(-c2nc(CSCC(=O)N3CCN(C(=O)c4ccco4)CC3)c(C)o2)cc1,-32.7
7,Cc1oc(-c2cc(F)ccc2F)nc1CN1CCCN(C(=O)c2ccco2)CC1,-36.6
8,C=C(C)COc1ccc(-c2[nH]ncc2-c2ccc(OC)c(OC)c2)c(O)c1,-0.891
9,CN1CCN(c2ccc(NS(=O)(=O)c3ccc(Cl)cc3)cn2)CC1,-40.2
10,Cc1csc(SCCN2C(=O)c3ccccc3C2=O)n1,2.6
11,O=C(OCC(=O)c1ccc(Cl)cc1Cl)c1cnccn1,-58.3
12,CC(Cc1ccccc1)NCC(=O)Nc1cc(N(C)C)nc2ccccc12.O=C(O)C(=O)O (centres unmarked),-77.1
13,CCC1C(=O)NCCN1C(=O)CCc1nnc(CCc2ccc(OC)cc2)o1 (centres unmarked),21.9
14,COC(=O)COc1ccc(/C=C2/NC(=O)N(CC(=O)OC)C2=O)cc1,12.3
15,COc1ccccc1Nc1nc(N)nc(CSCCO)n1,15
16,CC(=O)NCC1CCCN(Cc2cn(-c3ccccc3)nc2-c2ccc3c(c2)OCO3)C1 (centres unmarked),-45.9
17,CCOc1ccccc1NC(=O)N1CCC(n2nnc3cc(C)ccc32)CC1,-53.9
18,CC(=O)Nc1ccc(N2CCN(c3ccc(F)cc3)CC2)cc1,18.4
19,Cc1cccc(OCCCC(=O)NCc2ccco2)c1,2.27
20,Cc1ccc(-n2c(-c3ccc(Br)cc3)c[n+]3c2CCc2ccc4cccnc4c2-3)cc1.[Br-],-74.2
21,CCCNC(=O)N1CCC(Cc2ccccc2)CC1,16.6
22,CCCCn1c(O)c(C(C)=NC(Cc2c[nH]c3ccccc23)C(=O)OC)c(=O)[nH]c1=O (centres unmarked),-52.1
23,CCNc1ccc(C2(O)C(=O)c3ccccc3C2=O)cc1,12.6
24,O=C(NC1CCN(C(=O)Nc2cccc(Cl)c2)CC1)C1CCCCC1,13.1

row,Compound,"hERG current change (%, negative = inhibition) at 10uM [%]"
1,CCN1CCCC(NC(=O)c2cc([N+](=O)[O-])ccc2OC)C1.Cl.O (centres unmarked),-11.8
2,COc1cccc(NC(=O)c2ccc3c(c2)N(CC(=O)N2CCOCC2)C(=O)C(C)(C)O3)c1,-5.35
3,CCOc1ncccc1C(=O)OCc1csc(CC(=O)Nc2ccccc2C)n1,0.199
4,CC(C)CN1CCC(CNC(=O)CCc2nnc(Cc3c[nH]c4ccccc34)o2)CC1,-1.27
5,COc1cc2cc(CN(CCO)S(=O)(=O)c3ccccc3Cl)c(=O)[nH]c2cc1OC,0.98
6,Cc1ccccc1CNC(=O)Nc1cccs1,3.67
7,COc1ccc(-c2cn(CC3CCCCC3)nn2)cc1,15.3
8,CCO[C@H]1c2c(ccc3ccc(=O)oc23)OC(C)(C)[C@@H]1O,20.9
9,CCOC(=O)C1=C(CS(=O)(=O)c2ccccc2)NC(=O)NC1c1ccccc1OCC (centres unmarked),-4.89
10,COCCN(C(=O)c1ccccc1F)c1nc(-c2ccc(OC)cc2)cs1,16.7
11,COc1ccccc1-c1nnc2n1N=C(c1ccc(O)c(O)c1)CS2,-0.453
12,O=C(CN1CCC(n2nnc3ccccc32)CC1)Nc1ccc2c(c1)CCC2,-39.3
13,CCOC(=O)CCCn1ncn2c(cc3occc32)c1=O,-0.3
14,CCCCCCCN1C2=NCCCN2c2ccccc21.Cl,-58.5
15,O=C(Nc1nnc(C2=COCCO2)o1)c1ccc(S(=O)(=O)N2CCCC2)cc1,17.2
16,Cc1cccc(-n2cc(CN3CCN(C(=O)c4ncn[nH]4)CC3)c(-c3cccc(F)c3)n2)c1,-16.5
17,Cc1ccc(S(=O)(=O)N2CCOCC2)cc1NC(=O)C(c1ccc(Cl)cc1)C(C)C (centres unmarked),1.8
18,CCCCc1nc2ccccc2c(C(=O)O)c1C,7.29
19,CC(=O)OCc1c(C(F)(F)F)nn(C)c1SCc1ccc(Cl)cc1,8.19
20,O=C(NCCCN1CCC(Cc2ccccc2)CC1)C1CC(=O)N(C2CCCC2)C1 (centres unmarked),-34.8
21,O=C(N/N=C/c1ccc(O)cc1)/C(=C/c1ccc([N+](=O)[O-])cc1)NC(=O)c1ccccc1,8.54
22,S=C1NCN(CCc2ccccc2)CN1Cc1ccccc1,14.8
23,CC(=O)NCCC(=O)N(Cc1ccccc1)c1nc2c(C)cccc2s1,-57.4
